Gal4-VP16 FLuc – counter-screen for ROR gamma inhibitors: Gal4-VP16 reporter; Drosophila S2 Gal4-VP16 UAS-luciferase, luminescence, 20 h; Potency, µM (highest dose often 53.6 µM), without a hit: at the top dose activity, negative = inhibition, usual class: inhibitors; 310,000 tested, 3.5% active;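 note: Gal4-VP16 expression switched on by copper sulfate through the metallothionein promoter; potency is the fitted concentration of half-maximal effect; nearly all actives have a fitted effect of over 50% in size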
DT40 TDP1 no CPT – qHTS for Inhibitors of human tyrosyl-DNA phosphodiesterase 1 (TDP1): qHTS in cells in absence of CPT. DT40 Tdp1-/- hTDP1 cells, no CPT, ATP luminescence, 48 h. Potency, µM (titrated, usually from 46.2 µM), inactives show at the highest dose activity change, negative = growth inhibition, usual class: inhibitors. 420,000 tested, 15% active. AID 686978, 2013; note: potency is the fitted concentration of half-maximal effect; nearly all actives have a fitted effect of over 55% in size
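Chicken DT40 Tdp1-/- cells stably complemented with human TDP1 were seeded at 400 cells/well with DMSO in place of 20 nM camptothecin. After compound pinning, cells grew at least 48 hr at 37 °C; viability read by CellTiter-Glo luminescence.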
IL-1B inflam inh – blocks inflammasome-driven IL-1 beta release. activity change, % at 57.5 µM. 360,000 tested, 4.7% active. THP-1 LPS/ATP IL-1B secretion, AlphaLISA, 16 h; stronger effect = lower value; in the data active = activity change below about -50%; inconclusive = mostly about -30% to -49%
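Secreted IL-1B measured by AlphaLISA bead assay after 16 h compound exposure of THP-1 cells; compounds (final up to 57.5 uM) added 1 h before LPS (250 ng/mL) and ATP (1.25 mM) stimulation; lower signal means less secretion.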
RORg inh – blocks mouse ROR gamma transcriptional activity | Potency, µM (top dose mostly 53.6 µM), inactives show top-dose activity change, negative = inhibition, hits mostly inhibitors | 310,000 tested, 5.4% active | P51450 | Drosophila S2 Gal4-RORgamma UAS-luciferase reporter, 20 h; note: potency is the fitted concentration of half-maximal effect; nearly all actives have a fitted effect of over 60% in size
Target sequence (P51450 whole entry, looked up, the tested form may be a part): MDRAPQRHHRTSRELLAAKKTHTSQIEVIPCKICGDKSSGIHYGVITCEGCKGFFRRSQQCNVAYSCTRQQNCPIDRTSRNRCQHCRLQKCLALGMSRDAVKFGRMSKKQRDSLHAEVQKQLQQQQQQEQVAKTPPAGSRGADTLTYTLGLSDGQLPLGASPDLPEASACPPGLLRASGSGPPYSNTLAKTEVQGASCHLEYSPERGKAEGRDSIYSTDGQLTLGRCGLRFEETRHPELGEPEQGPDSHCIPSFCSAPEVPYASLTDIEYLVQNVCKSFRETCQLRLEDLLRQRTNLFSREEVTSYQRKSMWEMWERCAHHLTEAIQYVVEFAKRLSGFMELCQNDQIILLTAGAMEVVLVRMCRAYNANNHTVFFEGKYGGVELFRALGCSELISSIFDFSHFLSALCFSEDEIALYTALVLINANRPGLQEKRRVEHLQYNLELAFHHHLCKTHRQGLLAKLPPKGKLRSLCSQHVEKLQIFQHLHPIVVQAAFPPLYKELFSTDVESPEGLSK
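ROR gamma transcriptional activity was tracked as Gal4-UAS luciferase output in stably transfected Drosophila Schneider cells, with compound added 1 hr before 700 uM copper sulfate induction and a 20 hr ambient-temperature incubation.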
ELG1 repair inh – inhibitors of ELG1-dependent DNA repair in HEK293T cells. HEK293T ELG1-luciferase reporter, luminescence, 16 h; DNA damage induced by 5-fluorouridine. Potency, µM (series often up to 46.1 µM), without a hit: at the highest dose activity change, negative = inhibition, hits mostly inhibitors. 330,000 tested, 2.3% active; note: potency is the fitted concentration of half-maximal effect; nearly all actives have a fitted effect of over 55% in size
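HEK293T cells expressing luciferase-tagged ELG1 (2,000/well) received 5-Fluorouridine plus compound or DMSO for 16 hr at 37 °C. Luciferase was read by ONE-Glo luminescence after 30 min at room temperature.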
DT40 TDP1 CPT – growth inhibition of DT40 Tdp1-/-;hTDP1 cells with camptothecin (screen for TDP1 inhibitors). chicken DT40 Tdp1-/-;hTDP1 cells + 20 nM CPT, ATP luminescence, 48 h. Potency, µM (highest dose often 46.2 µM), without a hit: top-dose activity change, negative = growth inhibition, most hits filed as inhibitors. 420,000 tested, 12% active. AID 686979; note: potency is the fitted concentration of half-maximal effect; nearly all actives have a fitted effect of over 55% in size
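Cell growth measured by CellTiter-Glo luminescence after a minimum 48 h, 37 C compound exposure with 20 nM CPT in Tdp1-knockout DT40 cells stably expressing hTDP1, seeded 400/well; qHTS titration format.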
* hit, by the source's call; ? = inconclusive; · = not tested or not shown. Most compounds without a hit are left out; they make up all but 21% or so of the library. Unless noted, calls come from the whole dose curve; as a rule, active = well fitted curve in the direction sought with a large enough effect; inconclusive = small, poorly fitted or top-dose-only effect, or another doubt; inactive = no such curve, though single readings can be large; an effect the other way counts as inactive or inconclusive. % is set by controls: 0 for no effect and ±100 for the full control effect.

SMILES	Gal4-VP16 FLuc	DT40 TDP1 no CPT	IL-1B inflam inh	RORg inh	ELG1 repair inh	DT40 TDP1 CPT
O=S(=O)(Nc1ncccn1)c1ccc(NC(=S)Nc2ccccc2)cc1	3%	?	3	-20%	9%	0%
COc1ccc(/C=C/C=C2\N=C(SC)SC2=O)cc1	-1%	29µM*	-5	15%	?	23µM*
CC1CC1C(=O)N1CCN(S(=O)(=O)c2cccc(F)c2)CC1 (configuration not stated)	·	2%	10	·	22%	-6%
CCOC(=O)c1[nH]c2c(c1-c1ccc(OC)cc1)C(=O)CC(c1ccc(OC)c(OC)c1)C2 (configuration not stated)	-2%	?	·	?	?	?
O=C(CCc1nnc(Cc2ccc(-c3ccccc3)cc2)o1)NCCc1cccnc1	-17%	18µM*	0	6%	-10%	?
CC(C)(C)n1ncc2c(=O)n(Cc3ccc(Cl)c(Cl)c3)cnc21	-18%	10%	9	-25%	?	6%
Cc1ccc(-c2nc3c(C)cccn3c2Nc2ccccc2C)s1	·	?	·	·	·	21µM*
COc1cccc(-c2cccc(NC(=O)C3CCN(Cc4ccc(C)o4)CC3)c2)c1	-1%	?	-1	26%	-10%	0%
O=c1cc(N2CCCC2)c(-c2ccccc2)n[nH]1	-9%	-10%	-6	-14%	-1%	-9%
Cc1ccc(/C=N/NC(=O)c2cccc(S(=O)(=O)Nc3ccccc3Cl)c2)s1	5µM*	-28%	1	7.1µM*	-7%	-27%
CCCCOc1ccc(CNC(=O)C2COc3ccc(OC)cc3C2)cc1 (configuration not stated)	·	?	·	·	·	6%
CCCCN(CC)Cc1ccc(CNC(=O)Nc2ccccc2)o1	0%	10µM*	-10	-16%	-2%	18µM*
COc1ccc(C2=Nc3cccc4cccc(c34)N2)cc1	-16%	16µM*	17	-6%	15%	?
Cc1cc(C)c(C(=O)/C=C/c2cccs2)c(=O)[nH]1	6%	?	-73*	-17%	?	?
CCN(c1ccccc1)S(=O)(=O)c1ccc(OC)c(NC(=O)c2ccco2)c1	·	21µM*	14	·	·	?
S=c1[nH]nc(-c2ccc3ccccc3n2)n1-c1ccccc1	2µM*	-18%	0	1.4µM*	?	17%
NC1=NC(=Nc2ccc(S(=O)(=O)N3CCOCC3)cc2)c2ccccc21	-2%	-77%	-51*	1%	?	?
C=CCSc1nnc(NC(=O)C2CC(=O)N(c3ccc4c(c3)OCCO4)C2)s1 (configuration not stated)	·	13%	9	·	?	-17%
CCCCNC(=O)CSc1nc2n[nH]c(C)c2c(=N)n1-c1cccc(C)c1	·	12µM*	·	·	·	18µM*
O=C(CCSc1ccccc1)Nc1nnc(-c2cccs2)o1	10µM*	-10%	26	4.5µM*	-2%	3%
COc1cc(C=CC(=O)N2CCN(CC(=O)N3CCCC3)CC2)cc(OC)c1OC	·	-26%	-23	·	·	12%
CCc1nc2ccccc2n1CCCCOc1ccccc1C	·	26µM*	·	·	·	?
COc1cccc(NC(=O)COc2ccc3c(c2)CCC3)c1	-14%	3%	0	28%	?	0%
C=CCn1c(O)c(N=O)c2cc(C)ccc21	7%	?	-52*	24%	2%	-33%
COC(=O)CC1C(=O)NCCN1C(=O)c1ccc([N+](=O)[O-])cc1 (configuration not stated)	1%	14%	36	-2%	0%	24%
SMILES	Gal4-VP16 FLuc	DT40 TDP1 no CPT	IL-1B inflam inh	RORg inh	ELG1 repair inh	DT40 TDP1 CPT
Cc1ccc(-c2nn3c(C)nnc3s2)cc1NC(=O)CSc1ccc(Cl)cc1	?	18µM*	23	0%	21µM*	?
COc1ccc(C(=O)N/C(=C\c2cn(S(=O)(=O)N(C)C)c3ccccc23)C(=O)NCCCN2CCOCC2)cc1	0%	-7%	10	3%	3%	-20%
C=CCN(C(=O)CCC(=O)Nc1cc(C)on1)C(C(=O)NC1CCCC1)c1ccc(CC)cc1 (configuration not stated)	-7%	15µM*	-9	5%	-23%	?
O=C(CCn1nc(-c2ccc(Cl)cc2)c2ccccc2c1=O)Nc1ccc(OC(F)(F)F)cc1	·	?	·	·	·	-24%
CC(=O)c1cccc(NC(=O)CN(C)Cc2ccc(OC(F)F)cc2)c1	-3%	?	22	30%	-1%	?
Cc1oc(S(=O)(=O)N2CCCCC2)cc1NC(=O)Nc1ccc(F)cc1	-5%	?	-2	23%	-11%	-19%
CC(C)(C)c1ccc(-c2noc(-c3ccno3)n2)cc1	?	?	12	-15%	?	-26%
Cc1ccc(Cl)cc1N1CCN(C(=O)c2cccn2-c2nnc(N3CCCCC3)s2)CC1	·	13µM*	·	·	·	18µM*
O=C(Nc1cccc(O)c1)C(=O)Nc1ccccn1	-3%	-24%	-8	27%	?	?
CC(=O)N1CCc2cc(S(=O)(=O)Nc3ccc(C)cc3C)ccc21	-14%	-24%	0	?	?	?
CCCCc1c(-c2ccc(F)cc2)ncn1CCc1ccccc1OC	·	21µM*	?	·	·	?
CCC(=O)N1CCC1(C)C(=O)NCc1ccc(SC)cc1 (configuration not stated)	·	2%	18	·	·	-6%
Cc1ccc([C@H]2C[C@@H](O)[C@H](n3cc(C4CC4)nn3)CN2CC2CCCCC2)cc1	·	18µM*	-4	·	·	?
CN(CC(=O)Nc1cccc(F)c1)C(=O)/C=C/c1ccc2ccccc2n1	-11%	0%	-51*	12%	-2%	?
NC(=O)c1ccc(-n2nnnc2SCC(=O)Nc2ccccc2-c2ccccc2)cc1	1%	16µM*	-1	?	?	?
